Compound activity deposited in PubChem BioAssay by National Center for Advancing Translational Sciences (NCATS).
VACV mCherry inh – inhibitors of vaccinia virus infection (mCherry reporter signal); Vaccinia virus mCherry reporter infection, fluorescence; Potency, µM (doses to about 36.5 µM), without a hit: at the top dose activity change, negative = inhibition, most hits filed as inhibitors; 310,000 tested, 0.63% active; AID 720579; calls by dose curve; tested in A549 cells; also: nearly all actives have a fitted effect of over 35% in size
Vaccinia Venus – inhibitors of vaccinia virus (Venus reporter); Vaccinia virus Venus reporter expression, fluorescence; Potency, µM (top dose mostly 36.5 µM), inactives show at the highest dose activity change, negative = inhibition, usual class: inhibitors; 330,000 tested, 0.46% active; AID 720580; calls by dose curve; tested in A549 cells; also: nearly all actives have a fitted effect of over 30% in size
HCV inhibitor – inhibitors of hepatitis C virus infection | Huh7.5.1 HCVcc-Cre infection, luciferase reporter, 44 h | Potency, µM (top dose mostly 41.8 µM), without a hit: at the top dose activity change, negative = inhibition, most hits filed as inhibitors | 340,000 tested, 3.4% active; active = well fitted inhibition curve with a large enough effect; inconclusive = small, poorly fitted or top-dose-only effect, or another doubt; inactive = no such curve, though single readings can be large or run the other way
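1,000 cells/well; 4 h culture; + compound; + HCVcc-Cre (~0.5 moi); 44 h; luciferase substrate, RT 15 min; read 15 sec.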
Numbers without * were called inactive; [ ] = another dose, or the depositor's remark. Compounds with a hit are over-represented: about 3.3% of the library has one in this group of screens. % is scaled to controls: 0 for no effect and ±100 for the full control effect; potency is read from the fitted curve at half-maximal effect.

O=C(CC1(O)C(=O)Nc2cc(Cl)cc(Cl)c21)c1ccncc1 (stereo not drawn) was read as HCV inhibitor 11µM*.
`CCNc1nc(SCc2ccccc2)nc(N2CCOCC2)n1` gave Vaccinia Venus -16% and HCV inhibitor 5.6µM*.
Cc1nc2c(cnn2-c2ccccc2Cl)c(=O)n1-c1ccc(N2CCC(C)CC2)cc1 was read as HCV inhibitor 13µM*.
Screening CCOc1cc(NS(=O)(=O)c2ccc(OC)cc2)c(OCC)cc1NC(=O)c1ccco1 returned HCV inhibitor -5%.
For Cc1nc2ncnn2c(N2CCN(c3cccc(C(F)(F)F)c3)CC2)c1C the results were HCV inhibitor 0.89µM*.
`CCCCNc1cc(C)nc(NCc2ccccc2)n1` gave VACV mCherry inh -19%[1.46 µM], Vaccinia Venus inconclusive and HCV inhibitor inconclusive.
`c1coc(CNc2ncnc3c2[nH]c2ccccc23)c1` gave VACV mCherry inh -21% and Vaccinia Venus inconclusive.
`COc1ccccc1Nc1nc(N)nc(CN2CCN(Cc3ccccc3)CC2)n1` gave HCV inhibitor 6%.
Screening O=C(c1ccccc1Cl)N1CCN(S(=O)(=O)c2cccs2)CC1 returned VACV mCherry inh -3% and Vaccinia Venus -14%.
Screening O=C(NC1(C(F)(F)F)Oc2ccc(Cl)cc2O1)N1CCC2(CC1)OCCO2 (stereo not drawn) returned VACV mCherry inh inconclusive, Vaccinia Venus -21% and HCV inhibitor inconclusive.
Screening O=C(CSc1nc(-c2cccc(Cl)c2)nc2cc(=O)[nH]n12)Nc1ccccc1 returned VACV mCherry inh 7% and Vaccinia Venus -1%.
Cc1sc2ncnc(SCC(=O)N3CCCC(C(N)=O)C3)c2c1C (stereo not drawn) was read as VACV mCherry inh -10%, Vaccinia Venus -11% and HCV inhibitor -11%.
For CCN1CCN(CCNC(=O)c2ccc(/C=C3\Sc4ccccc4N(Cc4ccccc4F)C3=O)cc2)CC1 the results were HCV inhibitor 11µM*.
O=C1C(c2ccc(F)cc2)N(CCc2ccc(Cl)cc2)C(=O)CN1C1CCCCCC1 (stereo not drawn) was read as VACV mCherry inh -7% and Vaccinia Venus -4%.
For N#Cc1ccc(C(=O)N2CCN(C(=O)C3CCCO3)CC2)cc1 (stereo not drawn) the results were HCV inhibitor 18%.
For COc1ccc(O)c(CN2CCOc3c(cc(-c4cccc(OC)n4)cc3OC)C2)c1 the results were VACV mCherry inh -15% and Vaccinia Venus -5%.
Screening Cc1cccc(-c2cnc(C)nc2C2CCCN(C(=O)c3cccc(Cn4cccn4)c3)C2)c1 (stereo not drawn) returned VACV mCherry inh -8% and Vaccinia Venus 1%.
Screening CN(CC(=O)Nc1cccc(F)c1)C(=O)c1sccc1-c1ccccc1 returned VACV mCherry inh inactive, Vaccinia Venus -14% and HCV inhibitor inconclusive.
For CCC(=O)NC(c1ccc(OC)cc1)c1cc(Cl)c2cccnc2c1O (stereo not drawn) the results were VACV mCherry inh inconclusive, Vaccinia Venus inconclusive and HCV inhibitor 2.5µM*.
Screening COc1ccc(S(=O)(=O)N2CCN(CCc3ccccc3)CC2)cc1 returned VACV mCherry inh inactive, Vaccinia Venus -2% and HCV inhibitor inconclusive.
`CCOc1ccccc1NC(=O)Cn1c(=O)n(-c2ccc(F)cc2)c(=O)c2c3c(sc21)CN(C(C)=O)CC3` gave VACV mCherry inh 0% and Vaccinia Venus -1%.
For COc1cccc(CN(C)C(=O)Cn2cc(C)c(=O)[nH]c2=O)c1 the results were VACV mCherry inh -17%, Vaccinia Venus 1% and HCV inhibitor inconclusive.
`O=C(C[n+]1ccccc1Cl)c1ccccc1` gave VACV mCherry inh -11% and Vaccinia Venus -22%.
For Cc1cc(N2CCOCC2)ccc1/C=C1\NC(=O)N(Cc2ccccc2F)C1=O the results were HCV inhibitor 4µM*.
For CCOc1cc(/C=N/NC(N)=O)cc(Br)c1OCC(=O)Nc1cccc2ccccc12 the results were Vaccinia Venus -11% and HCV inhibitor 18µM*.
`O=C(Nc1ccc2snnc2c1)Nc1cccc2ccccc12` gave VACV mCherry inh inconclusive, Vaccinia Venus inconclusive and HCV inhibitor 10µM*.
